# Compound activity from PubChem.
# GLP-1R agonist: activates the human GLP-1 receptor | Potency, µM (highest dose often 45.6 µM), inactives show top-dose activation, hits mostly activators | actives 0.007% (n = 380,000) | HEK293 GLP-1R CRE-luciferase, luminescence, 4-6 h; cells express a hypersensitive GLP-1R form | P43220; further: potency means the concentration at half of the fitted maximal effect; % of control where 0% means no effect
# IDH1 R132H inh: inhibitors of human mutant IDH1 R132H. O75874. IDH1-R132H enzyme, NADPH consumption, diaphorase/resazurin fluorescence. Potency, µM (top dose mostly 76.6 µM), without a hit: at the top dose activity change, negative = inhibition, most hits filed as inhibitors. actives 0.093% (n = 390,000); further: potency means the concentration at half of the fitted maximal effect; on the % scale 0 is the no-effect control and ±100 the full control effect; nearly all actives have a fitted effect of over 65% in size
# Target sequence (O75874 whole entry R132H, stated change not applied): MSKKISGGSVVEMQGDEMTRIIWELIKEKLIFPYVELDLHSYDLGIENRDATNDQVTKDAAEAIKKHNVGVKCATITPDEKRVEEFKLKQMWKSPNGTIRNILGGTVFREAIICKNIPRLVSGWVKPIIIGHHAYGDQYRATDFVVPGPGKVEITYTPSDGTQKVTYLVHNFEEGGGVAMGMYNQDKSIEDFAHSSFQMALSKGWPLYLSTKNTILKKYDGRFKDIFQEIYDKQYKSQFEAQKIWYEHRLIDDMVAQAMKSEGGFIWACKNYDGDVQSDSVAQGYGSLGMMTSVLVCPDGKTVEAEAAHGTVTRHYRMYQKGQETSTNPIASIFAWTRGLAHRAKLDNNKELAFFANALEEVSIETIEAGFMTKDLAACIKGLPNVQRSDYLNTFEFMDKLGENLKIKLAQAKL
#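 IDH1-R132H (0.5 ug/mL) preincubated 30 min with compound, then NADPH (0.016 mM) and alpha-KG (2 mM) added; 80 min at RT, pH 7.5. Remaining NADPH coupled via diaphorase/resazurin to fluorescence (540/590 nm); concentration-response curves normalized to no-enzyme control.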
# PTHR1 agonist: PTHR1 (human) receptor agonism; Q03431; HEK293 GP2 PTHR1 cells, GloSensor cAMP luminescence, 1 h; Potency, µM (highest dose often 115 µM), inactives show at the highest dose activation, most hits filed as activators; actives 0.075% (n = 410,000); AID 743266; further: potency means the concentration at half of the fitted maximal effect; nearly all actives have a fitted effect of over 55% in size
#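 HEK-293-derived GP2 cells expressing PTHR1 and a GloSensor cAMP reporter, 3,000/well, plated overnight, given luciferin plus IBMX (each 0.5 mM as added) for 1 h at 37 °C, then compound for 1 h at 37 °C. Luminescence was read after 15 min at room temperature.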
# GLP-1R inv ag: acts as inverse agonist at human GLP-1 receptor. P43220. HEK293 GLP-1R CRE-luciferase, luminescence, 24 h; GLP-1R form is constitutively active. Potency, µM (series often up to 38.3 µM), inactives show top-dose activity change, negative = inhibition, usual class: inhibitors. actives 1.6% (n = 410,000). AID 624417; further: potency means the concentration at half of the fitted maximal effect; on the % scale 0 is the no-effect control and ±100 the full control effect; nearly all actives have a fitted effect of over 55% in size
#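 Constitutively active GLP-1R drives a cAMP-responsive luciferase in stably transfected HEK293 cells; test compounds are added after overnight (12 h) attachment and left 24 hr, and signal loss in luminescence marks inhibition.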
# GLP1R cytotox: cytotoxicity in counter-screen for GLP-1R inverse agonists | HEK293 cAMP-luciferase reporter cells, luminescence, 24 h | Potency, µM (top dose mostly 38.3 µM), for inactives: at the highest dose activity change, negative = inhibition, hits mostly inhibitors | actives 0.13% (n = 410,000) | AID 624418;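 further: loss of luciferase light is scored as toxicity; potency means the concentration at half of the fitted maximal effect; on the % scale 0 is the no-effect control and ±100 the full control effect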
#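 Here, cytotoxicity is scored as loss of luminescence. The MLSMR collection was tested on cells seeded in medium containing 10% Nu serum, with a 24 hr compound exposure preceded by 12 hours of culture.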
# LDHA inh: blocks human lactate dehydrogenase A. P00338. purified LDHA, NADH/diaphorase-resazurin fluorescence; stronger effect = lower value. activity change, % (values are at about 110 or 230 µM). actives 0.15% (n = 480,000); in the data active means activity change below about -30%; inconclusive means mostly about -25% to -30%;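 further: plate controls were DMSO wells for no effect and wells without enzyme for full effect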
#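 Human LDH5 at 2 nM final in Tris HCl pH 7.4 with 0.06 mM NADH and 0.2 mM pyruvate, reacted 5 minutes at room temperature. Remaining NADH coupled via diaphorase/resazurin; resorufin fluorescence read at 0 and 20 minutes, normalized to enzyme-free and DMSO wells.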
# The depositor's hits bear a star; i = inactive; ? = inconclusive; / = no result given; [ ] = dose if it differs, or a comment. The list is not random: actives were taken first. Their share in the collection is about 1.7%. Unless noted, the call rests on the fitted dose curve; in most records, active means well fitted curve in the direction sought with a large enough effect; inconclusive means small, poorly fitted or top-dose-only effect, or another doubt; inactive means no such curve, though single readings can be large; an effect the other way counts as inactive or inconclusive.
SMILES,GLP-1R agonist,IDH1 R132H inh,PTHR1 agonist,GLP-1R inv ag,GLP1R cytotox,LDHA inh
CCn1c2ccccc2c2cc(NC(=O)Cc3ccc(S(=O)(=O)N4CCOCC4)s3)ccc21,-9%,-1%,i,10µM*,-22%,0
CCN(CC)CCNC(=O)c1ccc2ccccc2n1,/,/,/,/,/,5
CC(NC(=O)Nc1nnc(C(F)(F)F)s1)(C(F)(F)F)C(F)(F)F,-1%,7%,-26%[57.5 µM],4.5µM*,?,-2
C/C(Nc1ccc(Cl)c(Cl)c1)=C1/CCOC1=O,0%,16%,-22%,?,14%,4
COc1cccc(CNc2nc(NC(C)C)nc3ccsc23)c1OC,-2%,/,-55%,11µM*,?,-3
CC(C)Cc1ccc(C(=O)NCCOc2ccccc2)o1,12%,9%,-11%,11µM*,0%,0
CCCCN(CC)CCNC(=O)COCc1cc(-c2cccs2)on1,/,/,/,/,/,-3
CCN1C(=O)S/C(=C/c2cn(C)c3ccccc23)C1=O,1%,16%,i,0%,5%,0
Cc1ccc(OCCCn2c(C3CC(=O)N(c4cccc(Cl)c4)C3)nc3ccccc32)c(C)c1 (stereo unspecified),/,-17%,-19%,?,1%,1
COc1ccccc1-c1c(C)nn2c(NC3CCCC3)cc(C)nc12,/,/,/,/,/,6
CC(C)S(=O)(=O)c1oc(-c2cccs2)nc1S(=O)(=O)c1ccc(F)cc1,/,36%,-5%,?,10µM*,-2
CN(Cc1ccccc1)S(=O)(=O)c1ccc(Cl)c(C(=O)Nc2cccc3cccnc23)c1,/,/,/,/,/,20
CC(C)N1C(=O)C(NC(=O)C(=O)NCc2cccnc2)c2ccccc21 (stereo unspecified),/,/,/,/,/,-2
CC(C)(C)NC(=O)CSc1nc2ccccc2n1-c1ccccc1,7%,1%,?,10µM*,4%,1
CC1CC(C)CN(c2oc(Cc3ccccc3)nc2C#N)C1 (stereo unspecified),13%,5%,-32%,11µM*,106%,1
CCN(CC)CCNC(=O)c1c(O)c2cccc3c2n(c1=O)CCC3,0%,7%,-35%,4.5µM*,?,15
O=C(Cn1cc(C(=O)c2ccccc2)c2ccccc21)NCc1ccccc1,/,/,/,/,/,-35*
O=C(N=Nc1c(O)[nH]c2ccccc12)c1cc(-c2cccs2)[nH]n1,10%,33%,-13%,17%,-18%,-39*
CCOC(=O)N1CCC(N(CCN(C)C)C(=S)Nc2cccc(SC)c2)CC1,5%,10%,-14%,5.6µM*,1%,-3
CC[n+]1c(-c2ccc(C)cc2)csc1Nc1c(C)n(C)n(-c2ccccc2)c1=O,9%,-7%,-16%,8.9µM*,-18%,-4
O=C(NC1CCS(=O)(=O)C1)c1cc2sccc2n1Cc1ccccc1Cl (stereo unspecified),/,/,/,/,/,7
CCN1CCc2c(sc(-n3cccc3)c2C(C)NC(=O)Nc2ccccc2C)C1 (stereo unspecified),/,4%,-18%,-7%,-3%,-6
CC(C)(C)c1ccc(S(=O)(=O)N2CCC(O)(c3ccc(Cl)cc3)CC2)cc1,2%,-4%,-41%,7.1µM*,-13%,2
CCN(Cc1nc2ccccc2c(=O)[nH]1)C(=O)COc1ccccc1-c1ccccc1,-5%,0%,-74%,11µM*,?,4
CN(C(=O)CSc1nc2ccc(NC(=O)COc3ccc(F)cc3)cc2s1)c1ccccc1,/,/,-22%,11µM*,?,3
SMILES,GLP-1R agonist,IDH1 R132H inh,PTHR1 agonist,GLP-1R inv ag,GLP1R cytotox,LDHA inh
COc1cc(NC(=O)C2CCCCC2)c(OC)cc1NC(=O)CN1CCCCC1,16%,0%,i,2.5µM*,?,-1
CC(C)N(Cc1ccccc1)C(=O)c1ccc2c(c1)OCO2,0%,0%,i,?,0%,0
O=C(c1ccc(CS(=O)c2ccccc2Cl)o1)N1CCN(c2cccc(C(F)(F)F)c2)CC1 (stereo unspecified),/,10%,-42%,?,-26%,0
O=C(c1ccco1)N1CCN(c2nc(C3CC3)nc3c2nnn3Cc2ccccc2Cl)CC1,7%,1%,-18%,10µM*,3%,-10
O=C(N1CCCCC1)N1CCN(C(c2ccccc2)c2ccccc2)CC1,1%,-1%,i,5µM*,0%,0
CN(C)c1ccc(C(=O)/C=C/c2cc3ccccc3nc2N2CCOCC2)cc1,/,/,/,/,/,-4
CCCCn1c(=O)[nH]c(=O)c2c1nc(-c1csnn1)n2CC(C)C,/,/,/,/,/,-6
CCn1c(CN2CCN(Cc3ccc(C)cc3)C(CCO)C2)nc2ccccc21 (stereo unspecified),-3%,-17%,i,6.3µM*,-1%,0
COc1ccc(COc2ccc3c(C)c(CC(=O)O)c(=O)oc3c2)cc1,/,/,/,/,/,3
COc1cc(/C=C2/C(=O)NN(c3cccc(Cl)c3)C2=O)cc(OC)c1O,-1%,25%,-50%,2.8µM*,-11%,11
COc1ccc(S(=O)(=O)Nc2ccc(Cc3ccncc3)cc2)cc1OC,9%,-1%,-29%,19%,-8%,2
CN1CCCCCC1=NCCCn1cnc2c1c(=O)[nH]c(=O)n2C,/,/,/,/,/,8
CCN1c2ccccc2-n2cccc2C12CCN(C(=O)Nc1ccccc1Br)CC2,/,-15%,i,10µM*,0%,-3
COc1ccc(-n2c(-c3ccc(C(C)(C)C)cc3)n[nH]c2=S)c(OC)c1,14%,-23%,i,18%,-1%,3
CC(=O)c1ccc(S(=O)(=O)N2CCCCCC2c2cccn2C)cc1 (stereo unspecified),/,/,/,/,/,3
Brc1ccc2[nH]c3c(c2c1)CCCCC3,/,/,/,/,/,-2
COC(=O)C1=C(C)N(C2CC2)C(=S)NC1c1cccs1 (stereo unspecified),/,/,/,/,/,3
COc1ccc(C2CC(=O)C=C(Nc3ccccc3F)C2)cc1 (stereo unspecified),/,/,/,/,/,0
Cc1cc(C)c2c(C)c(C(=O)Nc3ccc4c(c3)N(C)C(=O)CO4)oc2c1,/,/,/,/,/,4
COc1cccc(NC(=O)CN(C)C(=O)C(Sc2ccccc2)c2ccccc2)c1 (stereo unspecified),5%,9%,-19%,11µM*,-10%,1
O=C1CC(c2ccccc2)=C(c2ccccc2)C1c1ccccc1 (stereo unspecified),-4%,4%,-21%,14µM*,-30%,2
COc1cccc(/C=N/Nc2cc(-n3nc(C)cc3-c3ccccc3)ncn2)c1O,-33%,4%,-32%,3.5µM*,2.2µM*,-1
